In all, about 260,000 compounds went through this assay and about 890 (0.34%) were called active. Where a call stands in place of a potency, no number is given. About 1% were inconclusive and are not listed. Calls follow the shape of the dose curve; as a rule, active = well fitted activation curve with a large enough effect; inconclusive = small, poorly fitted or top-dose-only effect; inactive = no such curve, though single readings can be large or run the other way. Only a selection was taken, and actives are over-represented in it overall.

Experimental findings from PubChem BioAssay AID1631 (National Center for Advancing Translational Sciences (NCATS), 2009) are described below.
Potency is read from the fitted curve at half-maximal effect.

Chain of Pyruvate kinase PKM (Homo sapiens) (P14618 whole entry, looked up, canonical isoform): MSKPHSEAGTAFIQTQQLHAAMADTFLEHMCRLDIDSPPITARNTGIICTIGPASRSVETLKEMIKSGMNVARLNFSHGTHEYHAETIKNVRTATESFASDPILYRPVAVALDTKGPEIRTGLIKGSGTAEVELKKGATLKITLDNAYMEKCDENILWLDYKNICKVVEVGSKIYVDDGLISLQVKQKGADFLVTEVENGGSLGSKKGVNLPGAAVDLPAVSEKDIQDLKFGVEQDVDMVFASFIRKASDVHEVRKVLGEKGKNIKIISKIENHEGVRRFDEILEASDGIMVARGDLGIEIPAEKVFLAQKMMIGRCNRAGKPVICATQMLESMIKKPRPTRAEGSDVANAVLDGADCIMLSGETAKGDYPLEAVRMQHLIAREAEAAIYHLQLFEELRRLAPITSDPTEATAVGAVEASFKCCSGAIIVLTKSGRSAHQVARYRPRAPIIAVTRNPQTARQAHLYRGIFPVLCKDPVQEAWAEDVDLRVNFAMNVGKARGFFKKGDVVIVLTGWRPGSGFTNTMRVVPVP

This assay has as its target Pyruvate kinase PKM (Homo sapiens) (UniProt P14618). Nature of the assay: qHTS Assay for Activators of Human Muscle isoform 2 Pyruvate Kinase. Also: nearly all actives have a fitted effect of over 55% in size. The following applies: purified PKM2, Kinase-Glo ATP luminescence; Potency: activation; series mostly up to 57.5 µM. The text has this:
NIH Chemical Genomics Center [NCGC] Matthew G. Vander Heiden, M.D., Ph.D. [Harvard Medical School, 77 Avenue Louis Pasteur, Boston, MA 02115] MLPCN Grant: 1 R03 MH085679-01 NCGC Assay Overview: Human pyruvate kinase muscle 2 (hPK-M2) enzyme was supplied as a highly purified (>95% pure) preparation from Harvard Medical School and assayed for its ability to generate ATP from ADP using phosphoenolpyruvate (PEP) as a substrate. ATP generation was detected in a coupled reaction by luciferase-mediated luminescence, an ATP-dependent process. […] The enzyme was assayed at an intermediate level of activity to screen for both inhibitors and activators.
NCGC Assay Protocol Summary: Three uL of substrate mix (at r.t.) in assay buffer (50 mM Imidazole pH7.2, 50 mM KCl, 7 mM MgCl2, 0.01% Tween 20, 0.05% BSA) was dispensed into white solid bottom 1,536 well microtiter plates so that the final concentrations of substrates in the assay were 0.1 mM ADP and 0.5 mM PEP. 23 nL of compound were delivered by a pin tool and 1 uL of enzyme mix in assay buffer (4 degree Celsius) was added. Plates were incubated at room temperature for 1 hour. Two uL of detection mix (Kinase-Glo, Promega; at 4 degree Celsius protected from light) was added and luminescence read by a ViewLux (Perkin Elmer) at 5 second exposure/plate. Data were normalized to the uninhibited and AC100 inhibition (no enzyme). To monitor activation, the first column contained a titration of the activator, NCGC00031955-01 (16-point 1:2 dilutions in duplicate starting at 57 uM) and the first 16 rows of column 4 contained 57 uM of NCGC00031955-01.
For the molecule `COc1ccc(C2=NN(C(=O)CCC(=O)O)C(c3cccs3)C2)cc1OC` (centres undefined), the Potency entry was “inactive”.
Regarding `COc1ccc(C2CC(c3ccccc3)=NN2C(=O)c2ccc(Cl)c([N+](=O)[O-])c2)cc1` (centres undefined), the Potency result is “inactive”.
For the molecule `O=C(CNC(=O)c1ccc(F)cc1)c1ccccc1`, the activation was 0.121% [at 11.5 µM, 0% is enzyme alone, no compound] (inactive).
Consider `O=C(O)c1cccc2c1C(=O)N(C1CCCC1)C2`, for which the Potency result was “inactive”.
On the same count and under the same terms, for `CCOC(=O)c1ccc(NC(=O)Cc2cccs2)cc1` the value was “inactive”; for `CCC(=O)Nc1c(S(=O)(=O)c2ccccc2)c2nc3ccccc3nc2n1Cc1ccccc1`, “inactive”; for `Cc1ccc(NC(=O)CSc2cccc3cccnc23)c(C)c1`, “inactive”.
As to `CCCCC(=O)Nc1ccccc1N1CCN(c2ccc(F)cc2)CC1`, the activation was -1.04% [at 11.5 µM, 0% is enzyme alone, no compound] (inactive).
As to `Cc1ccccc1CN1C[C@@H]2C[C@@H](c3ccc4nsnc4c3)N3CCC[C@@]23C1=O`, the Potency entry is “inactive”.
The same measure, in the same setting: for `COc1ccccc1-c1nnc(SCC(=O)Nc2ccccc2)o1` the value was “inactive”; for `COc1ccc(-c2oc3ncnc(NCCCO)c3c2-c2ccc(OC)cc2)cc1`, “inactive”.
Same read-out and setting: as for `O=C(/C=C/c1ccc([N+](=O)[O-])o1)NNC(=O)c1ccc(F)cc1`, the entry is “inactive”.
For the molecule `O=C(C1CCC(=O)N(C2CC2)C1)N1CCN(c2ccc(Cl)cc2)CC1` (centres undefined), the Potency result was “inactive”.
Turning to `CCn1c(=O)c(=O)n(CC)c2cc(S(=O)(=O)N3CCc4ccccc43)ccc21`, the Potency entry was “inactive”.
As to `Cc1ccc(S(=O)(=O)NC2CCCCCC2)cc1C(N)=O`, the Potency entry was “inactive”.
With `O=C(Nc1nnc(C2=COCCO2)o1)c1ccc([N+](=O)[O-])s1`, the Potency result was “inactive”.
Regarding `NS(=O)(=O)c1cccc(NC(=O)CN2CCCc3ccccc32)c1`, the Potency result is “inactive”.
The same measure, in the same setting: for `C[N+](C)(C)CCNC(=O)c1c(O)c2c([nH]c1=O)CCCC2` the value was “inactive”; for `Oc1ccc(C2Nc3cccc4cccc(c34)N2)cc1`, “inactive”; for `C=CCNC(=O)CSc1nc2scc(-c3ccco3)c2c(=O)n1CC=C`, “inactive”.
For the molecule `CC1CCN(C(=S)NC(=O)c2ccccc2Br)CC1`, the Potency entry is “inactive”.
As for `O=C(CNc1cccc(S(=O)(=O)N2CCCCC2)c1)Nc1ccccc1F`, the Potency entry is “inactive”.
For `O=C(Nc1ccc(C(=O)N2CCCCC2)cc1)c1cccc([N+](=O)[O-])c1`, the Potency entry is “inactive”.
As to `NC(=S)c1ccc(C(N)=S)o1`, the Potency was 15.8 µM (active).
The same measure, in the same setting: as for `COc1cc(NC(=O)C2=CC(c3ccc(C)cc3)=NS(=O)(=O)N2C)cc(OC)c1OC`, the entry is “inactive”; as for `CCCOc1ccc(/C=N/NC(=O)C2CC2)c(OCCC)c1`, “inactive”; as for `COc1ccccc1CCNS(=O)(=O)c1cn(C)nc1C`, “inactive”.
With `C/C=C(/C)C(=O)Nc1cccc(C2=NOC3(C2)C[C@@H](C(N)=O)N(C(=O)C2(C)CC2)C3)c1` (some centres undefined), the Potency result is “inactive”.
Take `CC(=O)c1cc(C#N)c(SCC(=O)Nc2nccs2)nc1C`: the Potency was 1 µM (active).
With `O=c1cc(CO)oc(C(Nc2cccc(C(F)(F)F)c2)c2ccccn2)c1O` (centres undefined), the Potency was 25.1 µM (active).
Take `Cc1cc(C)cc(OCc2nnc(SCC(=O)Nc3ccccc3)o2)c1`: the Potency entry is “inactive”.
Take `Cc1ccccc1NC(=O)CSc1nc2ccc(Nc3nc(N4CCOCC4)nc(N4CCOCC4)n3)cc2s1`: the Potency result was “inactive”.
As to `COC(=O)CN1C(=O)[C@H]2[C@@H](C3CC3)N3C(=O)CN(Cc4ccc(-c5ccccc5)cc4)C(=O)[C@@]3(Cc3ccccc3)[C@H]2C1=O`, the Potency entry was “inactive”.
Same read-out and setting: for `Cc1nc(SCC(=O)Nc2cc(C)on2)c2c(C)c(C)sc2n1` the value was “inactive”.
Consider `CCN(CC)CCn1c(N)c(S(=O)(=O)c2ccccc2)c2nc3ccccc3nc21`, for which the Potency result is “inactive”.
Same read-out and setting: for `COc1ccc(C2CC(c3ccc([N+](=O)[O-])cc3)=NN2C(C)=O)cc1` (centres undefined) the value was 12.6 µM (active); for `CC(=O)c1ccc2c(ccc3ccccc32)c1`, “inactive”; for `COc1ccc(C(=O)CC(=O)c2ccc(C)cc2)c(O)c1`, “inactive”.
`CCc1ccccc1OCC(=O)Nc1ccc2c(c1)OCCO2`: the Potency entry was “inactive”.
Same read-out and setting: as for `COc1cccc(NC(=O)CSc2nnc(Cc3ccc(OC)c(OC)c3)o2)c1`, the figure is 14.1 µM (active).
Consider `COc1ccc(C2=NN(C(C)=O)C(c3ccccc3)C2)cc1` (centres undefined), for which the Potency result is “inactive”.
The same measure, in the same setting: for `CCOC(=O)C1(CCOc2ccccc2)CCN(Cc2cc(OC)cc(OC)c2)CC1` the value was “inactive”; for `Cc1nc(SCC(=O)N2CCc3ccccc3C2)c2c(C)c(C)sc2n1`, “inactive”.
With `COc1ccc(NC(=O)CSc2nc3ccccc3c(=O)n2C)cc1`, the Potency entry was “inactive”.
The same measure, in the same setting: for `Cc1cc(NC(=O)CSc2nnc(-c3ccc(Cl)s3)o2)no1` the value was 2.51 µM (active); for `O=C(Nc1nnc(S(=O)(=O)N2CCCCCC2)s1)c1cccc(Br)c1`, “inactive”.
With `CCOC(=O)c1csc(CCNC(=O)c2oc3c(Cl)cc(C)cc3c2C)n1`, the Potency result was “inactive”.
`Cc1cc(S(=O)(=O)NCc2ccccn2)c(Cl)cc1Cl`: the activation is -2.1% [at 11.5 µM, 0% is enzyme alone, no compound] (inactive).
As to `CCC1CCCCN1C(=S)Nc1ccc(S(=O)(=O)Nc2ncccn2)cc1` (centres undefined), the Potency result was “inactive”.
Still for that read-out and setting: as for `CC(=O)c1ccc(N2CCN(C(=O)c3ccc4nc[nH]c4c3)CC2)cc1`, the entry is “inactive”.
For the molecule `O=C(Nc1cccc(F)c1)NC1CCCc2ccccc21` (centres undefined), the Potency result is “inactive”.
`COc1ccc(N(C(=O)c2snc(C(N)=O)c2N)C(C(=O)NC2CCCC2)c2ccc(C)o2)c(OC)c1` (centres undefined): the Potency result was “inactive”.
As to `CC(CN1CCOCC1)OC(=O)c1ccc(C(C)(C)C)cc1` (centres undefined), the Potency result is “inactive”.
Same read-out and setting: for `O=C(Nc1ccc(N2CCOCC2)c(Cl)c1)c1ccc(S(=O)(=O)N2CCOCC2)cc1` the value was “inactive”; for `Brc1c(CSc2nncc3ccccc23)nc2ccccn12`, 4.47 µM (active).
For `Nc1cccc(S(=O)(=O)Nc2ccc(SC(F)F)cc2)c1`, the Potency is 14.1 µM (active).
In the case of `Cc1ccc(C(=O)c2coc3ccc(O)c(CN(C)C)c23)cc1`, the Potency entry is “inactive”.
In the case of `O=C(c1ccc2c(c1)OCCO2)C1CCN(S(=O)(=O)c2cccc(F)c2)CC1`, the Potency entry was “inactive”.
`O=C(N/N=C\c1cc2c(cc1Cl)OCO2)c1ccc(Br)s1`: the Potency result is “inactive”.
With `O=C(Cc1ccc(Cl)c(Cl)c1)Nc1ccc(SC(F)F)cc1`, the Potency entry was “inactive”.
As to `COC(=O)c1ccc(COc2ccc(/C=C/C(=O)c3ccc(OC)c(CSCC(=O)O)c3)cc2OC)cc1`, the Potency result is “inactive”.
As for `CC(C)C(C)NC(=O)COc1nc2ccccc2nc1N(C)C1CCCCC1` (centres undefined), the Potency result is “inactive”.
As for `CNC(=O)COc1ccc(S(=O)(=O)Nc2ccccc2)cc1`, the Potency was 10 µM (active).
For `O=S(=O)(c1ccc2c(c1)OCCO2)N1CCc2ccccc21`, the Potency result is “inactive”.
